S16 F2sN tox = Cell viability qHTS assay in S16 Pmp22-F2sN cells | S16 Pmp22-F2sN Schwann cells viability, CellTiter-Glo, 24 h | hit rate 0.48% among 43,000 | AID 1508642, 2021 | Potency, µM (doses to about 57.5 µM), hits mostly cytotoxic; further: nearly all actives have a fitted effect of over 65% in size
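Rat S16 Schwann reporter line, 24 h treatment with library compounds delivered at 23 nL per well. Cell viability by CellTiter-Glo luminescence.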
pS6 MEF inh = Acumen qHTS Assay for Inhibitors of the mTORC1 Signaling Pathway in MEF (Tsc2-/-, p53-/-) Cells: Sytravon; AID 493208, 2011; Tsc2-/- p53-/- MEF, phospho-rpS6 immunofluorescence/PI, 24 h; Potency, µM (doses to about 38.3 µM), hits mostly inhibitors; hit rate 0.78% among 44,000; further: nearly all actives have a fitted effect of over 50% in size
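Plate MEFs (Tsc2-/-, p53-/-, empty vector) in DMEM/10% FBS; after 24 h add compound, incubate 24 h at 37 degree Celsius; fix in PFA/TX-100, block, stain phospho-rpS6 and 10 uM PI; scan at 488 nm; report % positive cells.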
FH mod = Identification of activators of human fumarate hydratase by quantitative high-throughput screening; hit rate 0.22% among 54,000; Potency, µM (doses to about 79.9 µM), usual class: inhibitors; Fumarate hydratase, mitochondrial (Homo sapiens), P07954; FH coupled MDH/diaphorase resazurin fluorescence, 15 min; further: the screen sought activators but most active calls are inhibition curves; nearly all actives have a fitted effect of over 45% in size
PMP22 txn prim = Cell-based coincidence reporter assay to measure PMP22 gene transcription in S16 Pmp22-F2sN cells - Primary screen | S16 Pmp22-F2sN Schwann cells (luciferase reporters placed in the Pmp22 gene), FLuc/NLuc coincidence luminescence, 24 h | Potency, µM (titrated, usually from 57.5 µM), usual class: inhibitors | hit rate 2% among 43,000 | AID 1508649, 2021; active means clear falling dose curves in both reporters; inconclusive means both reporters move, but less clearly or upward; inactive means either reporter flat; the % is the NLuc reporter signal
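S16 Schwann cells carrying FLuc/NLuc coincidence reporter in the Pmp22 3' UTR treated with compound 24 h at 37C; FLuc then NLuc luminescence read sequentially by dual-luciferase reagents.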
HTT-AS act = Primary qHTS for Identification of Small Molecule Activators of Huntingtin-Antisense Promoter Activity; HEK293 HTT-AS promoter firefly luciferase reporter, 24 h; response scale: percent change from vehicle, -100% = no light; Potency, µM (series often up to 57.5 µM), hits mostly activators; hit rate 0.24% among 48,000; AID 1508624, 2021; further: nearly all actives have a fitted effect of over 55% in size
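Luminescence was read after Dual-Glo reagent and a 10 min room-temperature incubation. Values were normalized to vehicle (0% activity) and zero RLU (-100% activity). Reporter HEK293 cells had been exposed to compounds (up to 57.5 uM final) for 24 h.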
HTT promoter inh = Primary qHTS for Identification of Small Molecule Inhibitors of Huntingtin Promoter Activity; hit rate 0.93% among 48,000; Potency, µM (titrated, usually from 57.5 µM), most hits filed as inhibitors; AID 1508623, 2021; HEK293 HTT promoter firefly luciferase reporter, 24 h; further: nearly all actives have a fitted effect of over 50% in size
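HEK293 Fluc reporter, 2,500 cells/well, 24 h pre-culture; cpds up to 57.5 uM final, 24 h 37 degrees C; Dual-Glo, 10 min RT; normalized vehicle = 0%, zero RLU = -100%.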
NLuc saturating = Biochemical NLuc saturation counterscreen for small molecule modulators of PMP22 gene expression - Nano-Glo assay; shares compounds with PMP22 txn prim; Secreted NLuc enzyme (filtered S16 cell medium), Nano-Glo luminescence; Potency, µM (series often up to 57.5 µM), most hits filed as inhibitors; hit rate 4% among 690; AID 1508638, 2021
NLuc Km counter = Biochemical coelenterazine-based NLuc counterscreen for small molecule modulators of PMP22 gene expression - Km assay. shares compounds with PMP22 txn prim. secreted NLuc enzyme, coelenterazine luminescence, Km conditions. Potency, µM (doses to about 57.5 µM), hits mostly inhibitors. hit rate 5% among 690. AID 1508639, 2021
FLuc counter = Biochemical FLuc counterscreen for small molecule modulators of PMP22 gene expression; purified P. pyralis FLuc, luminescence, 10 min; Potency, µM (doses to about 57.5 µM), usual class: inhibitors; AID 1508640, 2021; shares compounds with PMP22 txn prim; 690 tested, under 10 active
Target sequence (P08659 whole entry, looked up): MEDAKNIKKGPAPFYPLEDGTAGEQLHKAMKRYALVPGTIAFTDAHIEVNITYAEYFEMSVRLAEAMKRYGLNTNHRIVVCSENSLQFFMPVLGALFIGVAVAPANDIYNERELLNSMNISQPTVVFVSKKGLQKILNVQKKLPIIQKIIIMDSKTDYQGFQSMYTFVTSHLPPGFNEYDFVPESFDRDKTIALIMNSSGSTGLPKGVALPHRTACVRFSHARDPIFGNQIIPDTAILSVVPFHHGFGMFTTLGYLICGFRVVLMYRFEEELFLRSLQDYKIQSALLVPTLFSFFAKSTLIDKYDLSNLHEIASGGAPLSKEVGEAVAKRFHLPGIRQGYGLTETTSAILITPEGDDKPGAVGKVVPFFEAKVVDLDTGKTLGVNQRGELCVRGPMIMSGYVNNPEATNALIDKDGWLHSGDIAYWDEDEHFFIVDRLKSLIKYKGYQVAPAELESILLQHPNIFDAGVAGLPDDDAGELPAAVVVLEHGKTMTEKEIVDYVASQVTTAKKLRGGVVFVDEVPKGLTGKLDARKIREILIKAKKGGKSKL
S16 viab conf = Cell viability qHTS assay in S16 Pmp22-F2sN cells - Confirmatory screen. shares compounds with PMP22 txn prim. S16 Schwann cells viability, CellTiter-Glo ATP luminescence, 24 h. Potency, µM (series often up to 57.5 µM), most hits filed as cytotoxic. hit rate 7% among 690. AID 1508641, 2021
PMP22 txn cnf = Cell-based coincidence reporter assay to measure PMP22 gene transcription in S16 Pmp22-F2sN cells - Confirmatory screen; Potency, µM (top dose mostly 57.5 µM), usual class: inhibitors; AID 1508646, 2021; hit rate 22% among 690; S16 Schwann cells Pmp22-F2sN, dual luciferase, 24 h; shares compounds with PMP22 txn prim; active means clear falling dose curves in both reporters; inconclusive means both reporters move, but less clearly or upward; inactive means either reporter flat; the % is the FLuc reporter signal
PMP22 prot conf = Cell-based HiBiT reporter assay to measure PMP22 protein expression in S16 Pmp22-HiBiT cells - Confirmatory screen | Potency, µM (series often up to 27.9 µM), most hits filed as inhibitors | 95 tested, under 10 active | S16 Schwann cells Pmp22-HiBiT, luminescence, 48 h | shares compounds with PMP22 txn prim
Target sequence (P25094 whole entry, looked up): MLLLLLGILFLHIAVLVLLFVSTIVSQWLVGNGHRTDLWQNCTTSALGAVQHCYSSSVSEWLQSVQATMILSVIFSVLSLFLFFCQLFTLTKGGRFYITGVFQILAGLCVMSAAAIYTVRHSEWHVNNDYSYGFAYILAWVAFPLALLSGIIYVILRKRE
Large screens that a line does not name were inactive (follow-up assays come after a bar, where shown). Most compounds without a hit are left out; they make up all but 3.3% or so of the library. Unless noted, the call rests on the fitted dose curve; in most records, active means well fitted curve in the direction sought with a large enough effect; inconclusive means small, poorly fitted or top-dose-only effect, or another doubt; inactive means no such curve, though single readings can be large; an effect the other way counts as inactive or inconclusive.

Cc1c(Cl)cccc1NC(=O)CSc1ncc2c(n1)-c1ccccc1N(C)S2(=O)=O	PMP22 txn prim 17µM, HTT promoter inh inconclusive | NLuc saturating inconclusive | NLuc Km counter inconclusive | FLuc counter inactive | S16 viab conf inactive | PMP22 txn cnf inactive
CC(=O)c1c(O)cc2cccc3c2c1CC(C)(O)O3 (centres undefined)	none (no result: S16 F2sN tox, pS6 MEF inh, PMP22 txn prim, HTT-AS act, HTT promoter inh)
Cc1cccc(NC(=O)Cn2c(=O)oc3cc(S(=O)(=O)NCc4ccccc4)ccc32)c1	PMP22 txn prim 11µM, HTT promoter inh inconclusive | NLuc saturating inactive | NLuc Km counter inactive | FLuc counter inactive | S16 viab conf inactive | PMP22 txn cnf inactive
O=C(Cn1cc(C(=O)c2ccco2)c2ccccc21)Nc1ccccc1C(F)(F)F	PMP22 txn prim 12µM | NLuc saturating inactive | NLuc Km counter inactive | FLuc counter inactive | S16 viab conf inactive | PMP22 txn cnf inactive
COc1cc(/C=C(\C#N)c2nc3ccccc3n2C)cc(OC)c1OC	FH mod inconclusive, HTT-AS act inconclusive
CCCNC(=O)c1ccc2c(c1)N=C(CCC)c1ccccc1S2	pS6 MEF inh inconclusive, FH mod inconclusive, PMP22 txn prim 11µM, HTT promoter inh inconclusive | NLuc saturating inconclusive | NLuc Km counter 9.7µM | FLuc counter inactive | S16 viab conf inactive | PMP22 txn cnf 4.1µM
CC1=C(CO)C(=O)O[C@@H]([C@@H](C)[C@H]2CC[C@H]3[C@@H]4C[C@H]5O[C@]56[C@@H](O)C=CC(=O)[C@]6(C)[C@H]4CC[C@]23C)C1	none (no result: S16 F2sN tox, pS6 MEF inh, PMP22 txn prim, HTT-AS act, HTT promoter inh)
CCc1ccc(-c2cc(C)no2)cc1S(=O)(=O)NCc1ccc(OC)cc1	pS6 MEF inh inconclusive, PMP22 txn prim 6µM, HTT promoter inh inconclusive | NLuc saturating inconclusive | NLuc Km counter inconclusive | FLuc counter inactive | S16 viab conf inactive | PMP22 txn cnf inconclusive
Cc1cc(C)c(NS(=O)(=O)c2cc(-c3cnc(C4CC4)o3)ccc2C)c(C)c1	none
CCN(CC)CCOC(=O)c1ccc(NC(=O)Cn2ncc3c([nH]c4ccc(C)cc43)c2=O)cc1	S16 F2sN tox inconclusive, PMP22 txn prim 10µM | NLuc saturating inactive | NLuc Km counter inactive | FLuc counter inactive | S16 viab conf 15µM | PMP22 txn cnf 13µM
Cc1ccc(NC(=O)Cn2c(=O)n(Cc3ccco3)c(=O)c3ccc(C(=O)NC4CCCC4)cc32)c(C)c1	PMP22 txn prim inconclusive
CC(=O)c1cccc(Nc2nc(-c3ccccc3Cl)nc3ccccc23)c1	PMP22 txn prim 11µM | NLuc saturating 5.4µM | NLuc Km counter 0.86µM | FLuc counter inactive | S16 viab conf inactive | PMP22 txn cnf inactive
COc1ccc(S(=O)(=O)NCC(c2cccs2)S(=O)(=O)c2ccccc2)cc1OC (centres undefined)	S16 F2sN tox inconclusive, PMP22 txn prim inconclusive
O=C(Cn1cc(C(=O)c2ccco2)c2ccccc21)Nc1ccccc1Cl	pS6 MEF inh inconclusive, PMP22 txn prim inconclusive, HTT promoter inh inconclusive
Cc1ccc(NC(=O)Cn2c(=O)n(Cc3ccc4c(c3)OCO4)c(=O)c3ccc(C(=O)NC4CCCCC4)cc32)c(C)c1	PMP22 txn prim 8.4µM | NLuc saturating inactive | NLuc Km counter inactive | FLuc counter inactive | S16 viab conf inactive | PMP22 txn cnf inconclusive
CC(=O)c1ccc(NS(=O)(=O)c2cc(-c3cnc(C4CC4)o3)ccc2C)cc1	S16 F2sN tox inconclusive, PMP22 txn prim inconclusive
Cc1cc(C)c(NC(=O)Cn2c(=O)n(Cc3ccc(C(=O)NCc4ccc5c(c4)OCO5)cc3)c(=O)c3ccccc32)c(C)c1	S16 F2sN tox inconclusive, pS6 MEF inh 5.2µM, PMP22 txn prim 11µM | NLuc saturating inactive | NLuc Km counter inactive | FLuc counter inactive | S16 viab conf 27µM | PMP22 txn cnf 8.9µM
Cc1ccc(CNC(=O)c2nc(SCc3ccccc3C)ncc2Cl)cc1	none
Cc1ccc(S(=O)(=O)Cc2ccc(C(=O)N3CCN(c4cccc(C)c4C)CC3)o2)cc1	pS6 MEF inh inconclusive, PMP22 txn prim 14µM, HTT promoter inh inconclusive | NLuc saturating inactive | NLuc Km counter inactive | FLuc counter inactive | S16 viab conf inactive | PMP22 txn cnf inconclusive
O=C1Nc2ccccc2C(O)(c2ccccc2)C1O (centres undefined)	none (no result: S16 F2sN tox, pS6 MEF inh, PMP22 txn prim, HTT-AS act, HTT promoter inh)
Cc1ccc(C)c(NC(=O)Cn2c(=O)n(Cc3ccc4c(c3)OCO4)c(=O)c3ccc(C(=O)NC4CCCCC4)cc32)c1	PMP22 txn prim 4µM | NLuc saturating inactive | NLuc Km counter inactive | FLuc counter inactive | S16 viab conf inactive | PMP22 txn cnf 18µM | PMP22 prot conf inactive
